Experimental data: PubChem BioAssay AID588579 (National Center for Advancing Translational Sciences (NCATS), 2011)
Among all 400,000 compounds or so, about 2,200 (0.55%) were called active. Roughly 1% stayed inconclusive and do not appear here. The call rests on the fitted dose curve; in most records, active means well fitted inhibition curve with a large enough effect; inconclusive means small, poorly fitted or top-dose-only effect, or another doubt; inactive means no such curve, though single readings can be large or run the other way. The full list was thinned out, with actives kept by preference.

target: DNA polymerase kappa (Homo sapiens) (UniProt Q9UBT6); test: qHTS for Inhibitors of Polymerase Kappa; conditions: purified Pol kappa, fluorescent DNA synthesis assay, 10 min; series mostly up to 107 µM; activity, negative = inhibition: at the top concentration
Procedure, shortened: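 Fluorescent qHTS in 1536-well format: enzyme (10 nM) and compound sat 15 min at room temperature before 50 nM substrate (final) was added. Signal taken at 0 and 10 min; no-enzyme buffer wells were negative controls.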
On the % scale 0 is the no-effect control and ±100 the full control effect; potency means the concentration at half of the fitted maximal effect.

DNA polymerase kappa (Homo sapiens), sequence (Q9UBT6 whole entry, looked up): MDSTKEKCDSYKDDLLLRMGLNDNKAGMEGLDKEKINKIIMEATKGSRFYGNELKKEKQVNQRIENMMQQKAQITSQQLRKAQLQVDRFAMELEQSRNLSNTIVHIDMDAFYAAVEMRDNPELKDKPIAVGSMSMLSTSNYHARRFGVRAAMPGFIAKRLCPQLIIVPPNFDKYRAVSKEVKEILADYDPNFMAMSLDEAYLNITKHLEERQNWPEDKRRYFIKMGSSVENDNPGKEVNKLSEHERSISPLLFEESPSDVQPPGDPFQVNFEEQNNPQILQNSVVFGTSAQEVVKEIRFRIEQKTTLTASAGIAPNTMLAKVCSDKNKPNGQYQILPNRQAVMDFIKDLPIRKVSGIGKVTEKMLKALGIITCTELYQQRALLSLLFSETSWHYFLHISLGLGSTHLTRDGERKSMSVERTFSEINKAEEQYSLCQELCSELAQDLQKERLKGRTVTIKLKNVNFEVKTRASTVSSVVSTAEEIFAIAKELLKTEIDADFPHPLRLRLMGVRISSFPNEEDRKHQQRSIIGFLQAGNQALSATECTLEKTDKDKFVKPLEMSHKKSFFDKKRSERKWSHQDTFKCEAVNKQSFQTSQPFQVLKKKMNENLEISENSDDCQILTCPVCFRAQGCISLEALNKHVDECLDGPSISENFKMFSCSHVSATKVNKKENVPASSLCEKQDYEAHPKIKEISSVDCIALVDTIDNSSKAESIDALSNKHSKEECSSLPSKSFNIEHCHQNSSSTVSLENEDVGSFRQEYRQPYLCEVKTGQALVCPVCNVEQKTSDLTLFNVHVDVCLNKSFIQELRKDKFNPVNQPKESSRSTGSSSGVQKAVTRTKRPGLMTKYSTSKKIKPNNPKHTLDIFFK

activity, negative = inhibition, inactive:
NC(=O)C(=O)N/N=C/c1ccc([N+](=O)[O-])o1 1.45% [at 60.1 µM], CC(C)(CNC(=O)c1ccc(Cl)c(S(=O)(=O)N2CCc3ccccc3C2)c1)N1CCOCC1 -1.47%, CC(=O)CC(c1ccccc1)C1C(=O)Oc2ccccc2C1=O (stereo not given) -4.26% [at 60.1 µM], NCCC(=O)c1ccccc1N 1.11% [at 19.4 µM], Cc1noc(C)c1-c1nc(Nc2ccccc2)c2ccccc2n1 0.194% [at 60.1 µM], CCCC[C@H]1C(=O)N(c2ccccc2)N(c2ccc(O)cc2)C1=O -4.08% [at 19.4 µM], O=C(O)c1ccc(/C=C2/SC(=S)N(c3cccc(C(F)(F)F)c3)C2=O)cc1 -8.36% [at 12 µM], Cc1ccccc1NC(=O)Cn1c(=O)n(CCc2ccccc2)c(=O)c2ccccc21 2.94%, COc1ccc(OC)c(NC(=O)/C=C/c2ccc(C)o2)c1 -20.5%, Cc1cccc(NC(=O)CSc2nc(-c3ccco3)cc(C(F)(F)F)n2)c1C 0.715%, CCc1ccccc1NS(=O)(=O)c1ccc2nc(-c3ccccc3)[nH]c2c1 -4.51%, CCCCCCCNc1ccc(/C=C/c2ccnc3ccccc23)cc1 -22.4%, CC(=O)c1cccc(Nc2ccc3cc(S(=O)(=O)N4CCC(C)CC4)ccc3n2)c1 -6.41%, CC(=O)c1ccc(NC(=O)CSc2nnc(NC(=O)Nc3ccccc3)s2)cc1 5.47% [at 60.1 µM], COc1ccccc1Nc1cc(C(=O)NCCCN(C)C2CCCCC2)c2ccccc2n1 7.65%, O=C(c1ccc(Br)o1)N1CCN(CCOc2ccccc2)CC1 -8.95%, CCNc1ncc2nc(CCc3ccccc3)c(=O)n(-c3ccc(OC)cc3)c2n1 -19% [at 60.1 µM], Cn1c(=O)c2ccccc2n(CC(=O)Nc2ccc3c(c2)OCCO3)c1=O -1.46%, COc1ccc2[nH]cc(CCNc3nc(-c4cccc(NS(C)(=O)=O)c4)nc4ccccc34)c2c1 -3.54% [at 60.1 µM], COc1ccc(OC)c([C@H](O)CNC(=O)CN)c1 -13.4% [at 19.4 µM], O=C(Nc1ccccc1)c1ccccc1OCc1ccccc1 -8.48%, COc1ccc(CC(N)C(=O)NC2C(O)[C@H](n3cnc4c(N(C)C)ncnc43)O[C@@H]2CO)cc1 (stereo not given in full) 3.17% [at 19.4 µM], CN(C)C(CNC(=O)CCCOc1ccccc1)c1ccco1 (stereo not given) -16.8%, COc1cc2c(cc1OC)CC(=O)N(CCCN(C)C[C@H]1Cc3cc(OC)c(OC)cc31)CC2 3.96% [at 19.4 µM], CC(C)(C)C1C/C(=C/c2ccco2)C(=O)/C(=C/c2ccco2)C1 (stereo not given) -25%, C=C1C(=CC=C2CCC[C@@]3(C)[C@@H]2CC[C@H]3[C@H](C)CCCC(C)C)C[C@@H](O)C[C@@H]1O -13.8% [at 19.4 µM], CCC(=O)Nc1cccc(C2=NOC3(C2)C[C@@H](C(N)=O)N(C(=O)c2cc([N+](=O)[O-])cc([N+](=O)[O-])c2C)C3)c1 (stereo not given in full) -5.6%, O=C1C[C@H]2C=CCc3cccc(c32)CN1Cc1ccccc1 11.4%, Oc1ccc(Cl)c2c1CCC2 2.83% [at 19.4 µM], COc1cc(OC)c(/C=C/c2ccnc3ccccc23)c(OC)c1 -1.63%, CN=C1S/C(=C\c2c(OC)cc(OC)cc2OC)C(=O)N1C 3.05%, NNc1nnc(NN)c2ccccc12 2.28% [at 19.4 µM], COc1ccccc1CNc1ccnc(-c2c(C)noc2C)n1 5.78% [at 60.1 µM], COc1ccc2c(=O)cc(-c3ccccc3)oc2c1O -8.18% [at 19.4 µM], CC(=O)NC(=O)c1ccccc1O -8.55% [at 19.4 µM], COc1cccc(-c2nc(Nc3ccncc3)c3ccccc3n2)c1 -8.84% [at 60.1 µM]

Potency, active:
C1=C(N2CCOCC2)/C(=C/c2nc3ccccc3[nH]2)CC1 79.4 µM, Nc1ccc2nc3c(=O)[nH]c(=S)[nH]c3nc2c1 2.24 µM, COc1ccc(Cl)cc1NC(=O)CCS(=O)(=O)c1ccc(Br)cc1 79.4 µM, Clc1ccccc1CSc1nnc(-c2ccco2)c(-c2ccco2)n1 35.5 µM, N#Cc1c(N2CCCCC2)nc(N)c2c(N)nc(SCC(=O)O)cc12 39.8 µM, O=C(CN1CCN(S(=O)(=O)c2cc(Cl)ccc2Cl)CC1)c1ccc(O)c(O)c1 28.2 µM, Cc1ccc(N=C2NC(=O)/C(=C/C=C/c3ccco3)S2)cc1C 28.2 µM, CN(C)CCNC(=O)c1ccc(Cl)c2cc3ccccc3nc12 50.1 µM

Potency, inactive:
COc1ccc(-c2nc3cnc(Oc4ccccc4)nc3n(Cc3cccs3)c2=O)cc1
